This is a sample that favours compounds with a hit; in the whole collection about 20% have one here.
Shiga toxin inh – Shiga toxin inhibition; Vero cells, Shiga toxin protein synthesis inhibition reporter; inhibition, % at 38.7 µM; hit rate 9.2% among 290,000; AID 2315; in the data active = inhibition mostly above about 28%, no sharp cut-off; inactive = mostly below about 43%; also: 0% is about no effect
Pf growth 48h – P. falciparum growth inhibition at 48 hours (one generation) | P. falciparum luciferase growth in erythrocytes, 48 h | Potency, µM (series often up to 28.7 µM), inactives show top-dose activity change, negative = inhibition, actives largely listed as inhibitors | hit rate 5.9% among 310,000 | AID 504832; also: potency is read from the fitted curve at half-maximal effect; % is scaled to controls: 0 for no effect and ±100 for the full control effect
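First compound was added to culture medium, then infected red cells at 0.1% parasitemia and 2% hematocrit (final). After incubation at 37 C under 5% CO2, luciferase detection reagent was dispensed and light output recorded.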
Pf growth 96h – P. falciparum growth inhibition at 96 hours; P. falciparum luciferase reporter growth, 96 h; Potency, µM (titrated, usually from 28.7 µM), without a hit: at the highest dose activity change, negative = inhibition, usual class: inhibitors; hit rate 6.9% among 320,000; AID 504834; also: potency is read from the fitted curve at half-maximal effect; % is scaled to controls: 0 for no effect and ±100 for the full control effect
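Parasite growth measured via integrated firefly luciferase reporter in P. falciparum. Infected erythrocytes at 2% hematocrit, 0.05% parasitemia final were treated 96 hours at 37 C under 5% CO2, and luminescence was read.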
CHX counter – counter-screen hit for Shiga toxin inhibitors, cycloheximide. hit rate 12% among 300,000. max response, %. cell reporter, cycloheximide protein synthesis inhibition counterscreen; in the data active = max response mostly above about 13%, no sharp cut-off; inactive = mostly below about 14%; also: read at 38.3 µM for the half of the compounds with a filed dose; 0% is about no effect
HCMV antiviral – inhibitors of human cytomegalovirus. HFF cells, HCMV-luciferase reporter, 72 h; hits give low values. activity change, negative = inhibition, % at 57.5 µM. hit rate 4.5% among 410,000. AID 1259415; in the data active = activity change below about -60%; inconclusive = no clear call, values can overlap the other calls; inactive = above about -39%; also: % is scaled to controls: 0 for no effect and ±100 for the full control effect
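Compounds were evaluated in HFFs infected with an HCMV luciferase reporter virus (MOI 1 PFU/cell). Luciferase in lysates collected 72 h post infection served as the replication measure.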
Numbers without * were called inactive; ? = inconclusive; nt = no result given; + = active, no number. Unless noted, calls follow the shape of the dose curve; as a rule, active = well fitted inhibition curve with a large enough effect; inconclusive = small, poorly fitted or top-dose-only effect, or another doubt; inactive = no such curve, though single readings can be large or run the other way.

SMILES	Shiga toxin inh	Pf growth 48h	Pf growth 96h	CHX counter	HCMV antiviral
COc1ccc(Nc2nc(N3CCCC3)nc3ccccc23)c(OC)c1	17	6.6µM*	nt	-4	?
COc1ccccc1C(=O)Nc1nc(-c2ccc3c(c2)OCCO3)cs1	57*	7%	0%	28*	-63*
CCOCC(=O)Nc1nc2ccc(OCC)cc2s1	112*	39%	4%	52*	80
CC/C(=N\NC(=O)Nc1ccccc1)c1ccccc1	37	13%	?	19*	3
Cc1c(OCC(=O)NC2CCN(Cc3ccccc3)CC2)ccc2c3c(c(=O)oc12)CCC3	-7	?	?	-10	-25
Cc1cc[n+](-c2[nH]c(=O)sc2/C=N/N=C(\[O-])c2ccccc2)cc1C	74*	37%	0%	39*	-31
CC1CCC(=NNC(=O)Cc2cccn2C)CC1 (stereo unspecified)	3	7%	1%	-1	-19
CNC(=O)c1ccc(Nc2nnc(-c3ccc(C)c(S(=O)(=O)NCC4CCCO4)c3)c3ccccc23)cc1 (stereo unspecified)	-9	5.2µM*	?	-1	-12
CC(=O)Nc1ccc(NC(=O)C(Cc2ccccc2)N2Cc3ccccc3C2=O)cc1 (stereo unspecified)	nt	nt	nt	nt	-26
CN1C(=S)SC(/[N+]([O-])=C/c2ccc(Cl)cc2)C1(C)C (stereo unspecified)	-5	134%	-5%	5	-65*
COC(=O)C(Cc1ccc(OC(=O)c2ccccc2C)cc1)N1Cc2ccccc2C1=O (stereo unspecified)	+	28%	33%	33*	95
COc1ccccc1N1CCN(C(=O)Cn2nc(C(F)(F)F)c3c2CCC3)CC1	-9	-22%	26%	-3	-4
O=C(Nc1ccc(N2CCOCC2)cc1N1CCOCC1)c1ccc([N+](=O)[O-])cc1Cl	-21	-13%	25%	-1	8
COc1cc(CN(C)CC2CCCN(CCc3ccccc3F)C2)cc(Cl)c1OC (stereo unspecified)	-8	13µM*	9.3µM*	-1	-12
Cc1cc(C(=O)COC(=O)c2ccc[nH]c2=O)c(C)n1-c1ccccc1F	-19	119%	89%	1	59
COc1ccccc1C(=O)n1nc(-c2ccccc2)nc1NCc1ccc(Cl)cc1	nt	nt	nt	nt	18
COc1ccc(S(=O)(=O)NCC2CCCN(C(=O)c3sccc3C)C2)cc1 (stereo unspecified)	-3	-10%	-16%	2	-22
O=C(CSc1nnc2ccccn12)N1CCc2ccccc21	62*	218%	202%	20*	79
N=c1c(C(=O)NC2CCCCC2)cc2c(=O)n3ccccc3nc2n1Cc1ccccc1	-9	?	5.9µM*	-3	?
Cc1ccsc1/C=C/C1=Cc2c(sc(NC(=O)CSc3n[nH]c(N)n3)c2C#N)C(C)(C)C1	-14	nt	8.3µM*	-2	-20
C=C1C=CS(=O)(=O)N(Cc2ccccc2)C1	-14	nt	nt	-10	nt
Cc1cc(NC(=O)Nc2ccc(Cl)c(Cl)c2)no1	nt	nt	nt	nt	16
COc1ccccc1C(=O)Nc1nnc(S(=O)(=O)N2CCOCC2)s1	16	29%	26%	14*	-23
Cc1nnc(SCC(=O)Nc2cccc(S(=O)(=O)N(C)c3ccccc3)c2)s1	-67	-8%	?	38*	-6
COc1ccc(S(=O)(=O)N2CCOCC2)cc1NC(=O)COC(=O)C1COc2ccccc2O1 (stereo unspecified)	-3	17%	40%	-2	-39
SMILES	Shiga toxin inh	Pf growth 48h	Pf growth 96h	CHX counter	HCMV antiviral
Cc1c(/C=N/NC(=O)c2cc(=O)[nH]c(=O)[nH]2)c2ccccn2c1C(=O)c1ccccc1	-24	3.3µM*	nt	-2	-18
O=C(NCC1CCCO1)c1cn(-c2ccccc2)nc1-c1ccc(F)cc1 (stereo unspecified)	13	-15%	23%	9	-36
COc1ccc(/C=C(/C(=O)Nc2ccccc2C(=O)NC(C)C)c2ccccc2)cc1	-17	?	?	-3	-9
COc1ccccc1N1CCN(C(=O)/C=C/c2ccco2)CC1	37*	4%	-20%	28*	6
COCC(=O)Nc1cccc(-c2nc3cccnc3s2)c1	nt	nt	nt	nt	125
COc1ccccc1N1CCN(S(=O)(=O)c2cc3[nH]c(=O)c(=O)[nH]c3cc2C)CC1	-5	9.3µM*	?	-1	42
Cc1ccc(CN(C)c2nc(-c3cccnc3)nc3ccccc23)o1	-8	?	12µM*	0	-21
CC(=O)OC(C(=O)N1CCOCC1)c1c(F)cccc1F (stereo unspecified)	8	34%	41%	-2	32
CC(=O)Nc1ccc(S(=O)(=O)NCCC(=O)Nc2ccc(C)c(F)c2)cc1	4	-1%	?	-4	?
COc1ccc(-c2cc(-c3ccccc3)c(-c3ccccc3)nn2)cc1	nt	nt	nt	nt	-11
Cc1cc(C)n(-c2ccc(NC(=O)C3CCN(Cc4ccccn4)CC3)cc2)n1	2	?	?	-1	-18
CN(CC(=O)NC1CC1)S(=O)(=O)c1ccc(Br)cc1	23	8.3µM*	6%	1	-25

Source: PubChem BioAssay (National Center for Advancing Translational Sciences (NCATS))
